Compounds with a hit are over-represented: about 3.7% of the library has one in this group of screens.
miR-21 reporter = qHTS Assay for Modulators of miRNAs and/orActivators of miR-21; HeLa miR-21 FLuc reporter, luciferase, 48 h; Potency, µM (highest dose often 38.3 µM), for the others: at the top dose activity change, positive = activation, hits mostly activators; 340,000 tested, under 10 active;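 further: % of control where 0% means no effect; miR-21 action dims this reporter so a rising signal means less miR-21 action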
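Compounds were titrated across several concentrations (up to approximately 40 uM) and incubated 48 hours with HeLa miR-21-FLuc reporter cells (miR-21 target sequence downstream of FLuc, endogenous miR-21). Readout was firefly luciferase luminescence after lytic detection reagent.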
Nrf2 block = Nrf2 qHTS screen for inhibitors. AID 504444, 2011. Potency, µM (series often up to 46 µM), for the others: at the highest dose activity change, negative = inhibition, hits mostly inhibitors. A549 ARE-Fluc reporter, luciferase luminescence, 18-24 h. hit rate 2.1% among 360,000; further: potency means the concentration at half of the fitted maximal effect; on the % scale 0 is the no-effect control and ±100 the full control effect; nearly all actives have a fitted effect of over 60% in size
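Reporter: ARE-Fluc in A549. Exposure: 18-24 h, 37 °C, 5% CO2, 5% FBS OPTI-MEM. Readouts: fluorescent cytotoxicity (CellTiter-Fluor), then luminescent Nrf2 signal after BugLite.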
Nrf2 ARE act = qHTS of Nrf2 Activators | AREc32 ARE-luciferase reporter (MCF7-derived line), luminescence, 24 h | Potency, µM (series often up to 46.1 µM), inactives show top-dose activation, hits mostly activators | hit rate 0.31% among 410,000 | AID 624171, 2012; further: potency means the concentration at half of the fitted maximal effect; % of control where 0% means no effect; nearly all actives have a fitted effect of over 65% in size
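Steps: seed AREc32_Fluc cells (1000/well, 5% FBS OPTI-MEM); incubate overnight at 37 deg C; add 23 nL compound; incubate 24 hr; add Steady-Glo; hold 30 min RT; read luminescence.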
A549 tox = Nrf2 qHTS screen for inhibitors: counterscreen for cytotoxicity; Potency, µM (series often up to 46 µM), inactives show at the top dose activity change, negative = cytotoxicity, most hits filed as inhibitors; hit rate 0.16% among 390,000; AID 504648, 2011; A549 ARE-Fluc cells, CellTiter-Fluor viability, 18-24 h; further: potency means the concentration at half of the fitted maximal effect; on the % scale 0 is the no-effect control and ±100 the full control effect
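A549 ARE-Fluc cells in 5% FBS OPTI-MEM, 5000 cells/well, rested 2 h then exposed to compounds in concentration-response for 18-24 h at 37 °C. Viability by CellTiter-Fluor fluorescence (Ex 405/Em 525) after 30 min; luciferase luminescence (BugLite, 15 min, RT) read afterwards.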
p53 reactivator = qHTS assay for re-activators of p53 using a Luc reporter | H1299 p53-A138V BP100-luciferase reporter, luminescence, 24 h | Potency, µM (titrated, usually from 92.2 µM), without a hit: at the highest dose activity change, positive = activation, most hits filed as activators | hit rate 0.063% among 320,000 | AID 504706, 2011; further: potency means the concentration at half of the fitted maximal effect; % of control where 0% means no effect; nearly all actives have a fitted effect of over 45% in size
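H1299 (p53-null), stable ts p53-A138V + BP100-Luc; 1000 cells/well, Opti-MEM/10% FBS; cpd 4 pt, 1:5; 24 h, 37 deg C, 5% CO2; detection reagent 10 min RT; luminescence.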
ClpP mod = qHTS Assay for Activators of ClpP. Potency, µM (series often up to 57.5 µM), for inactives: top-dose activity change, negative = active. hit rate 1.9% among 340,000. ATP-dependent Clp protease proteolytic subunit (Bacillus subtilis (strain 168)), P80244. purified B. subtilis ClpP, FRET peptide cleavage, 20 min; active means well fitted falling curve with a large enough effect; inconclusive means small, poorly fitted or top-dose-only effect; inactive means no such curve, though single readings can be large or run the other way; further: potency means the concentration at half of the fitted maximal effect; the source files actives as falling curves though it sought activators and does not explain the sign; nearly all actives have a fitted effect of over 65% in size
Target sequence (P80244 whole entry, looked up): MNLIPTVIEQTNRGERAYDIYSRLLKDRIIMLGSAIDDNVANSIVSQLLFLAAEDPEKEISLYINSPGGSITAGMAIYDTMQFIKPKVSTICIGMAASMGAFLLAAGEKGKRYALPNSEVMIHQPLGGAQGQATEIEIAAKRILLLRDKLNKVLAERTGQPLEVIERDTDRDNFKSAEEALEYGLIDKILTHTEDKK
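FRET quenching reversal measured ClpP activation: 10 microg/mL B. subtilis ClpP at pH 8 with the FRET-FV decapeptide, read at 430 nm after 320 nm excitation. The 20-min minus 0-min signal was scaled between DMSO/no-enzyme wells and ADEP (5.8 microM final).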
* hit, by the source's call; ! = not active in a repeat; [ ] = another dose, or the depositor's remark. Unless noted, the call rests on the fitted dose curve; in most records, active means well fitted curve in the direction sought with a large enough effect; inconclusive means small, poorly fitted or top-dose-only effect, or another doubt; inactive means no such curve, though single readings can be large; an effect the other way counts as inactive or inconclusive.

How did O=C(N/N=C\c1ccc(CNS(=O)(=O)c2ccc(Cl)cc2)o1)C(=O)Nc1ccc(Oc2ccccc2)cc1 do in these assays?
miR-21 reporter: -11.3%; Nrf2 block: 16.4µM*; Nrf2 ARE act: -0.8%; A549 tox: inconclusive; p53 reactivator: 8.3%; ClpP mod: 0.5%

What do the screens show for `O=C(c1cc(S(=O)(=O)N2CCCCC2)ccc1Cl)N1CCOCC1`?
miR-21 reporter: 1.2%; Nrf2 block: -0.5%; Nrf2 ARE act: 0.2%; A549 tox: -0.9%; p53 reactivator: 4.5%; ClpP mod: -1.1%

How did CCOC(=O)Cc1csc(NC(=O)c2cc(C)c(C)s2)n1 do in these assays?
Nrf2 block: -4.4%; Nrf2 ARE act: 4.6%; A549 tox: -1.1%; p53 reactivator: 23.3%; ClpP mod: 28.2µM*

How did CS(=O)(=O)c1cccc(C(=O)Nc2nnc(C3=COCCO3)o2)c1 do in these assays?
Nrf2 block: 0.0%; Nrf2 ARE act: -0.1%; A549 tox: -3.1%; p53 reactivator: 0.5%; ClpP mod: 10µM*

Results for CCN(C1CCCCC1)S(=O)(=O)c1c(C)n(C)c(=O)n(C)c1=O ?
Nrf2 block: 3.9%; Nrf2 ARE act: 0.2%; A549 tox: -29.9%; p53 reactivator: 2.5%; ClpP mod: 0.8%

Results for O=C1C=CC(=C(c2ccc(O)cc2)c2ccc(O)cc2)C=C1 ?
Nrf2 block: 13µM*; Nrf2 ARE act: -3.0%; A549 tox: 23.1µM*; p53 reactivator: -30.6%; ClpP mod: -0.1%

What do the screens show for `Brc1ccc2[nH]c3c(N4CCc5ccccc5C4)ncnc3c2c1`?
miR-21 reporter: 26.5%; Nrf2 block: 9.2µM*; Nrf2 ARE act: 3.0%; A549 tox: -13.4%; p53 reactivator: 12.1%; ClpP mod: 31.6µM*

What do the screens show for `Cc1cccc(-n2ncc3c2CCCC3NC(=O)Cc2c(C)noc2C)c1C` (stereo not given)?
miR-21 reporter: 12.0%; Nrf2 block: 8.2µM*; Nrf2 ARE act: -0.6%; A549 tox: -9.3%; p53 reactivator: -16.9%; ClpP mod: 0.2%

Results for Cc1nn(Cc2ccccc2)c(C)c1NC(=O)c1cc(-c2ccco2)on1 ?
miR-21 reporter: -2.4%; Nrf2 block: -8.5%; Nrf2 ARE act: 0.4%; A549 tox: -5.0%[1.84 µM]; p53 reactivator: -4.7%; ClpP mod: -2.6%

How did Cc1nn(-c2nc3ccccc3s2)c(C)c1Oc1ccccc1O do in these assays?
miR-21 reporter: -9.4%; Nrf2 block: inconclusive; Nrf2 ARE act: -1.5%; A549 tox: inconclusive; p53 reactivator: 12.6µM*; ClpP mod: -14.9%

How did COC(C(=O)Nc1ccc(S(=O)(=O)Nc2cccc3ccccc23)cc1)c1ccccc1 (stereo not given) do in these assays?
miR-21 reporter: -1.2%; Nrf2 block: 23.1µM*; Nrf2 ARE act: -0.1%[9.22 µM]; A549 tox: -7.3%; p53 reactivator: -24.2%; ClpP mod: -3.6%

What do the screens show for `Cc1cccc(Nc2nc(C)nc3c2oc2ccccc23)c1`?
miR-21 reporter: 14.7%; Nrf2 block: 2.1%; Nrf2 ARE act: 7.1%; A549 tox: inconclusive; p53 reactivator: 8.8%; ClpP mod: -19.9%

How did Cc1cccc(C(=O)N(C(=O)c2cccc(C)c2)N(C)C)c1 do in these assays?
Nrf2 block: -22.5%; Nrf2 ARE act: -1.6%; A549 tox: 0.8%

How did CC(C)N(CCn1cnc2c([nH]c3ccccc32)c1=O)C(C)C do in these assays?
miR-21 reporter: 3.0%; Nrf2 block: 11.1%; Nrf2 ARE act: 0.4%; A549 tox: 3.9%; p53 reactivator: 3.6%; ClpP mod: -11.1%

Results for COc1cccc(CNC(=O)c2cc3cccc4c3n2CC(C)S4)c1OC (stereo not given) ?
miR-21 reporter: 16.6%; Nrf2 block: -13.6%; Nrf2 ARE act: -1.0%; A549 tox: 2.3%; ClpP mod: 35.5µM*

How did Cc1cc2c(s1)c1cnn(Cc3c(F)c(F)c(C(F)(F)F)c(F)c3F)c(=O)c1n2C do in these assays?
Nrf2 block: 1.8%; A549 tox: 2.0%

What do the screens show for `COc1cc2cc(CN(CCN3CCCC3)C(=O)Nc3ccc(F)cc3)c(=O)[nH]c2cc1OC`?
miR-21 reporter: -1.8%; Nrf2 block: -7.1%; Nrf2 ARE act: 0.6%; A549 tox: -4.3%; p53 reactivator: 3.3%; ClpP mod: 14.1µM*

What do the screens show for `O=C(Nc1nnc(C2=COCCO2)o1)c1cccc(Br)c1`?
miR-21 reporter: -3.7%; Nrf2 block: inconclusive; Nrf2 ARE act: 5.6%; A549 tox: -6.1%; p53 reactivator: -9.6%; ClpP mod: 0.6%

Results for Cc1[nH]n(-c2ccccc2)c(=O)c1C(=O)c1cccc(F)c1 ?
miR-21 reporter: 28.1%; Nrf2 block: 23.1µM*; Nrf2 ARE act: 0.3%; A549 tox: 13.2%; p53 reactivator: 0.5%; ClpP mod: -0.1%

Results for CCCNC(=O)COC(=O)c1ccccc1C(=O)c1ccc(Cl)c([N+](=O)[O-])c1 ?
miR-21 reporter: inconclusive; Nrf2 block: -18.6%; Nrf2 ARE act: inconclusive; A549 tox: 1.4%; p53 reactivator: -12.3%

What do the screens show for `O=C(O)c1ccccc1C1=Nc2ccc(O)cc2Oc2cc(O)ccc21`?
miR-21 reporter: -3.3%; Nrf2 block: 2.8%; Nrf2 ARE act: 0.0%; A549 tox: -1.8%; p53 reactivator: 1.3%; ClpP mod: 14.1µM*

Results for CCOC(=O)Cn1c(=O)n(-c2ccccc2OC)c2nc(-c3ccccc3)nc(C(N)=O)c21 ?
miR-21 reporter: 4.0%; Nrf2 ARE act: 0.4%; A549 tox: -10.5%; ClpP mod: inconclusive

What do the screens show for `O=C(/C=C/c1ccc(Br)o1)NC(c1ccccc1)c1ccccc1`?
miR-21 reporter: 3.5%; Nrf2 block: 25.9µM*; Nrf2 ARE act: 4.6%; A549 tox: -8.7%; p53 reactivator: 6.9%; ClpP mod: -0.9%

How did COc1ccc(CNC(=O)c2cc3ccccn3n2)c(OC)c1 do in these assays?
miR-21 reporter: -0.4%; Nrf2 block: 12.1%; Nrf2 ARE act: 0.9%; A549 tox: -1.8%; ClpP mod: -17.9%
